Measurements as given in PMC10163288.
Not all results are given here. No count for the full screen is at hand. Unmarked numbers belong to inactive results.

B1: il2ra_site2_3nfp_sap_19_mot_HHH_b1_03376_000000004_0001_41_55_H_._88162e6262ef81793ed720f4f561f318_0001_0001_0000800035_0000001_0_0001_af2pred_0001_1_af2pred_sw … (protein)
chain: SSDEEQEESEELKELIREALEKNDDEKLRKLIKEAASFALQLNDEELLEFASEARALLAKLRLSS
B2: il2ra_site1_1z92_normal_mot_922575b2e9738a49cb663a995786872c_0001_af2_000000234_0001_18_32_H_._09c2afe89fb4cbada1505b3a46965288_0001_af2_0001_0000100006_0000001 … (protein)
chain: GPEQELEELEEELGDPREAIRLLLEELEEESGDPELARQFLKIEIKRLFNVPPEEAERLLREAEK
B3: il2ra_site1_3nfp_normal_mot_HHH_b1_04931_000000291_0001_38_56_H_._5fa2c1a30f04debedfe40931e4d0b367_0001_af2_0001_0000700055_0000001_0 (protein)
chain: DVRFLLEAARFAGDELVVEVAEKLEELREEDPDDQEVKELVQKLLQLLAKDPEEAKKLAEELKRR
B4: il2ra_site1_3nfp_normal_mot_ems_3hC_3_0002_000000237_0001_23_41_H_._971380201c9414114138cf1fdc40c0f4_0001_1_0001_0000300014_0000001_0_af2pred_0001_af2pred (protein)
chain: SLAEELVEEIEEKGLPPEEIEKLIREILKRIGDPEEAREFFEELMRLAAKNRNEELLEAIKLVLR
B5: il2ra_site1_3nfp_sap_10_mot_HHH_b2_00770_af2_000000063_0001_1_19_H_._HHH_b2_07788_0001_0000400012_0000001_0_0001 (protein)
chain: NEEARRLAEAIARGDPRVEELIEELVEELKRKGDPDLRHALKALARMARSFGNPELAEELERLLK
B6: il2ra_site1_1z92_normal_mot_HHH_b1_07828_af2_000000107_0001_18_34_H_._HHH_b1_02447_af2_0001_0000300012_0000001_0 (protein)
chain: SSSSDLEEAIEILLQAIRRAIEAGNEKAAERFIEFAKEQIEDSGDPELERILRELEELLRSSSSS
B7: il2ra_site1_2b5i_normal_mot_HHH_b1_02271_000000068_0001_1_16_H_._HHH_b1_08003_0001_0000900024_0000001_0_af2pred_dldesign_0_af2pred (protein)
chain: SSSSSDKKAEVERLIEEAERLYKAGKRREALEKLNEAKKLADAADDEELEDKIEELAKKISSSSS
B8: il2ra_site1_3nfp_sap_13_mot_0eddeacbb14b769e73e254714f31e2f9_0001_af2_000000052_0001_37_51_H_._3685a7fc0315cffcf770f862f50b42b9_0001_1_0001_0000400028_0000001_0 … (protein)
chain: SDLEEEVRELIELIKEFAEERNSPVAKLYAELLEEAARRAEERNDERSLRYVLRSARLALRSGSS
B9: il2ra_site1_1z92_sap_18_mot_HHH_b1_00368_000000203_0001_23_39_H_._d7cfadeb27be910639eb6e95e3396c32_0001_af2_0001_0000300014_0000001_0_0001 (protein)
chain: SSSSDEELEERVKQFAEELVKELGLDEHAREALEKDAEAAVRLGFSERSIKLALERAARRASSSS
B10: il2ra_site1_3nfp_sap_17_mot_HHH_b1_07644_af2_000000110_0001_40_57_H_._HEEHE_2706_0001_0000400054_0000001_0_0001_af2pred_0001_af2pred_1_swapped (protein)
chain: SSSSDALEFVEELAEKAFENNDKFQLRALYKLLREALEKTGNPEAEEVLEKVEELLRELQSSSSS
B11: il2ra_site2_2erj_sap_25_mot_ca9fcc9ace360711d783d1260e4fbff1_0001_1_af2_000000007_0001_15_32_H_._7f39e2d7389de0c2f60e905c27398b6a_0001_1_af2_0001_0000400011_000 … (protein)
chain: SSSSSYEERVEELLEEAEEAYREGDLHAVYRLAVEALHVASELGDQELIRLVAEFVEKISDSSSS
B12: il2ra_site1_2b5i_sap_16_mot_HHH_b1_01419_af2_000000080_0001_42_53_H_._HHH_b1_05266_af2_0001_0000100001_0000001_1_0001_af2pred_dldesign_0_af2pred (protein)
chain: SSSSSNQDEVYRLYKEALRLYKEGKREEAKKVLEEALKLAEKNKDEVAVKELKELLKRLESSSSS
B13: il2ra_site1_1z92_normal_mot_9b3351f2f66fbcc824ad33b4da01f8ef_0001_af2_000000012_0001_16_32_H_._HHH_b1_08171_0001_0000100006_0000001_0 (protein)
chain: SSSSSEEVLKKDLRFAVEARNPSSFRRLAELARRDLKEAGDEEALREFEEFVEELEQELGSSSSS
B14: il2ra_site1_1z92_normal_mot_HHH_b1_00893_000000159_0001_19_35_H_._43152d1d296b358565056a4a32fd9b81_0001_1_af2_0001_0000300029_0000001_0_af2pred_0001_af2pred_1_s … (protein)
chain: DDEELEEKLKEAAENRDVEKLEELLRELLELLGDPAVKFLLEFFERLLKRDEEDAVKNVLRFVSF
B15: il2ra_site1_2b5i_normal_mot_HHH_b1_06428_000000224_0001_1_17_H_._HHH_b1_02461_0001_0000700038_0000001_0_af2pred_dldesign_0_af2pred (protein)
chain: SSSSSSLAEARRLLLETEELLKAGKLEELAKLKKRIDALKAASDDPKVKKIADLINEALESSSSS
B16: il2ra_site2_2erj_normal_mot_c2bf78bdce995293a161f7082e24b401_0001_af2_000000082_0001_17_32_H_._HHH_b1_07868_0001_0000100001_0000001_0 (protein)
chain: SSSSSDEEEIRREVEELLEKVEEVPDLEEAYRLANEALRLASRLQDEELLRLILEVVQRHSSSSS
B17: il2ra_site2_3nfp_normal_mot_HHH_b1_05627_af2_000000038_0001_43_56_H_._HHH_b1_07199_af2_0001_0000600017_0000001_0 (protein)
chain: SSSSDKAEEYLRIALELLEEAIKAGDEESAKSILEVARLAAELHNDEEVEERLEELEELLSSSSS
B18: il2ra_site1_3nfp_normal_mot_HHH_b1_04049_af2_000000244_0001_42_55_H_._d1fb33ed66649044859e967e86ea168f_0001_af2_0001_0000200005_0000001_0 (protein)
chain: TKEKAIEDIIRALKQLPDPEVRELAEEAEELLENGDPEEALKVLKEAAKLLGDPVLEKLIEQYLT
B19: il2ra_site2_3nfp_sap_7_mot_HHH_b2_00746_000000285_0001_20_36_H_._HHH_b2_00413_af2_0001_0000200017_0000001_0_0001 (protein)
chain: SSSSDEVEELLREIRELLEEGDTYEAAQLLVRVSEIAAKLGDPELVKIVLELYKILKEKASSSSS

Biological target: il2ra, P01589
Sequence (P01589 whole entry): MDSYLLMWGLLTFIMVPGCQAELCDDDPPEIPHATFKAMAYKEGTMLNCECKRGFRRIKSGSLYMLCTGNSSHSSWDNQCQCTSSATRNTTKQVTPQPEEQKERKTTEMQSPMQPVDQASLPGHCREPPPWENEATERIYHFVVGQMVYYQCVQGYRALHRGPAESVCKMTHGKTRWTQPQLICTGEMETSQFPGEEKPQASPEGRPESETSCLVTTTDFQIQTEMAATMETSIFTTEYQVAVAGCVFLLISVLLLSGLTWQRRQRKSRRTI
Test: yeast display titration

| Binder | apparent Kd |
| --- | --- |
| B1 | no binding seen |
| B2 | no binding seen |
| B3 | no binding seen |
| B4 | no binding seen |
| B5 | no binding seen |
| B6 | no binding seen |
| B7 | no binding seen |
| B8 | no binding seen |
| B9 | no binding seen |
| B10 | no binding seen |
| B11 | no binding seen |
| B12 | no binding seen |
| B13 | > 1500 nM |
| B14 | > 2780 nM |
| B15 | no binding seen |
| B16 | no binding seen |
| B17 | no binding seen |
| B18 | no binding seen |
| B19 | no binding seen |
